Bioassay records: PubChem, The Scripps Research Institute Molecular Screening Center
The list is not random: actives were taken first. Their share in the collection is about 2.3%.
CHO-K1 Ca PAM = M1 PAM counterscreen hit in parental CHO-K1 cells; activation, % at 3 µM; ATP EC20, Fluo-8 calcium fluorescence; 0% at ATP EC20, 100% at ATP max; 360,000 compounds, 0.02% hits;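 active = activation above the run cutoff, the mean activation of all test compounds plus 3 SD, cut at about 40% in these data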;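 note: peak over basal fluorescence ratio in a 140 s read after ATP addition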
M1 ag parental = counter-screen for M1 agonists: effect in parental CHO-K1 cells; AID 602248; Fluo-8 calcium fluorescence; scaled to maximal ATP response, vehicle zero; activation, % at 3 µM; 360,000 compounds, 0.48% hits; in the data active = activation above about 15%;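 note: untransfected CHO-K1 host cells lacking M1 receptor as counterscreen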
M1 antag = blocks human M1 muscarinic receptor; CHO-K1 hM1, Fluo-8 calcium fluorescence, ACh EC80 antagonist; AID 588852; 360,000 compounds, 1.3% hits; inhibition, % at 3 µM; P11229;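 active = percent inhibition above its own plate's cutoff, namely the mean of that plate's compound wells plus 3 SD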;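 note: peak over basal fluorescence ratio during 140 s after agonist addition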
Target sequence (P11229 whole entry, looked up): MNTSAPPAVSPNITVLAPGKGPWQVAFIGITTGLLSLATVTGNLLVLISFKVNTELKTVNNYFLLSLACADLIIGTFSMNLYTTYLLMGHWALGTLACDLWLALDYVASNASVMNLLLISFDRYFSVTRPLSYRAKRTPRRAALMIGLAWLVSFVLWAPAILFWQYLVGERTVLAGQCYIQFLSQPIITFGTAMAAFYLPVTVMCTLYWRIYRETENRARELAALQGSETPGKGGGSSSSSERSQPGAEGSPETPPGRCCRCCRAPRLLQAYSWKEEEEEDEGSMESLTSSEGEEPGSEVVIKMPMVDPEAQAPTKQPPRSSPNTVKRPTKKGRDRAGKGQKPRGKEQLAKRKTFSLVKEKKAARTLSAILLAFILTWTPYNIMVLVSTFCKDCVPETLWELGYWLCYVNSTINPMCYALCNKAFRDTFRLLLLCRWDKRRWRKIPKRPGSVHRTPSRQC
M1 PAM = potentiates human M1 receptor response to acetylcholine; 360,000 compounds, 0.088% hits; activation, % at 3 µM; CHO-K1 hM1, Fluo-8 calcium fluorescence, ACh EC20; 0% = ACh EC20, 100% = maximal ACh; P11229; in the data active = activation above about 19%, passing the limit was not always enough
CHO-K1 Ca antag = nonselective inhibitor or artifact in parental CHO-K1 cells. ATP-induced calcium, Fluo-8 fluorescence. inhibition, % at 3 µM. 360,000 compounds, 0.6% hits. AID 602250;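 active = inhibition above a per-plate cutoff, the plate's mean sample inhibition plus 3 SD, cut at about 24% in these data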
M1 ag = human M1 muscarinic receptor agonism; CHO-K1 hM1, Fluo-8 calcium fluorescence, agonist mode; 0% DMSO, 100% acetylcholine EC100; activation, % at 3 µM; 360,000 compounds, 0.33% hits; AID 588814;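 active = activation above the run's mean compound activation plus 3 SD, cut at about 16% in these data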;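 note: peak over basal fluorescence ratio within a 140 s kinetic read after compound addition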
Of the large screens only hits and unclear results are named; the others gave an inactive call.

COc1ccc(S(=O)(=O)n2[nH]c(=O)c(CCO)c2C)c([N+](=O)[O-])c1	none
COc1cccc(CN2CCc3ccc(NC(=O)CCc4ccc(C)cc4)cc3C2)c1O	M1 antag 38
O=C(CN1C(=O)COc2ccccc21)NCCN1CCC(Cc2ccccc2)CC1	M1 antag 30
Nc1nc(Nc2cccc(F)c2)nc(NCc2ccco2)c1[N+](=O)[O-]	none
COC(=O)c1cnc(Nc2nc(C(N)Cc3ccc(OC)cc3)cs2)nc1C(F)(F)F (centres undefined)	none
O=C(O)CC(Cc1ccccc1)c1ccc2c(c1)OCO2 (centres undefined)	CHO-K1 Ca antag 33
COc1cc(C(C)=O)ccc1OCC(=O)Nc1ccc(S(=O)(=O)N2CCCCC2)cc1	none
Cc1noc(C)c1CSCC(=O)N1CCN(c2ccc([N+](=O)[O-])cc2)CC1	M1 antag 58
CCOCCCn1c(SCC(=O)Nc2ccccc2)nc2ccccc2c1=O	CHO-K1 Ca antag 35
O=C1CC(c2cccs2)CC(O)=C1C=NCCN1CCNCC1 (centres undefined)	M1 antag 32, M1 ag 17
CC(C)CSC1=NSC2=NC(=O)/C(=C\c3ccccc3)C(=N)N12	none
COc1ccc([C@H]2C[C@H](O)[C@@H](n3cc(COC(=O)c4ccccc4)nn3)CN2Cc2cccs2)cc1	CHO-K1 Ca antag 31
CC(=O)Nc1ccccc1OCC(=O)N(Cc1ccccc1)C(C)C	none
O=C(COC(=O)c1ccc(Cl)nc1)Nc1ccc(N2CCCCC2)cc1	none
COc1cccc(NC(=O)C(c2ccccc2)N2CCCCC2)c1 (centres undefined)	M1 antag 50.4
CCCC(=O)NC(=S)N1CCN(c2ccc([N+](=O)[O-])cc2)CC1	CHO-K1 Ca antag 25.3
Cc1noc(/C=C/c2ccco2)c1S(=O)(=O)N1CCC(C(=O)NC(C)c2ccccc2)CC1 (centres undefined)	none
CCOC(=O)C1CCCN(C(=O)c2cccc(S(=O)(=O)N(C)c3ccc(C)cc3)c2)C1 (centres undefined)	M1 antag 37
COc1ccc(NC(=O)C2(C)CCCN(C(C)C)C2)cc1OC (centres undefined)	M1 PAM 34
CC1CCCCC12NC(=O)N(CC(=O)c1ccc3c(c1)OCO3)C2=O (centres undefined)	CHO-K1 Ca antag 32
Nc1ccc(NC(=O)c2cccc(C(=O)Nc3ccc(N)cc3Cl)c2)c(Cl)c1	none
Cc1nnc(SCC(=O)Nc2cccc(S(=O)(=O)N(C)c3ccccc3)c2)s1	M1 antag 36
CC(C)C(NC(=O)c1ccccc1)C(=O)N/N=C\c1ccco1 (centres undefined)	none
CSc1ccccc1OCc1cc(C(=O)N2CCC(Oc3cccnc3)CC2)no1	M1 antag 39
CN(C(=O)CSc1nc2ccccc2c(=O)n1C)C1CCS(=O)(=O)C1 (centres undefined)	none
CSCCC(NC(=O)/C(=C/c1ccc(F)cc1)NC(C)=O)C(=O)O (centres undefined)	none
CN(C)c1ccc(C=Cc2nccc3ccccc23)cc1	M1 ag parental 20, M1 antag 41, CHO-K1 Ca antag 25, M1 ag 27
Cc1ccc(Cn2nnc(C(=O)Nc3cccc(C)c3C)c2N)cc1	M1 ag 39
COCc1cn(CC(=O)c2sc(NC(=O)C(C)(C)C)nc2C)nn1	none (no result: M1 antag, M1 PAM, M1 ag)
NC(=O)C(=O)NCCCN1CCOCC1	none
CC(Nc1nc(-c2cccnc2)nc2ccccc12)c1ccccc1 (centres undefined)	M1 ag parental 17
CCOc1ccc(C(C)NC(=S)NCc2ccc(F)cc2)cc1 (centres undefined)	M1 ag parental 23
CC(C)Cn1c(N)c(C(=O)COC(=O)/C=C/c2ccccc2)c(=O)n(C)c1=O	M1 antag 29.9, CHO-K1 Ca antag 28.5
Cc1ccc(NS(=O)(=O)c2ccc(-n3cccn3)cc2)c(C)c1	none
O=Cc1c[nH]c2ccc(NC(=O)OCc3ccccc3)cc12	CHO-K1 Ca antag 29
CN(C)CCCCOc1ccccc1-c1ccccc1	M1 antag 18, CHO-K1 Ca antag 24
